Experimental data reported in the supplement of paper PMC6555819.

Tests used:
Assay in all cases: PBM binding z-score (relative to random genomic background probes); higher = stronger binding; sequences stand for … in GC…GCGATTGACAGCGTAGAATGAAGG
[1] = tested on: PPARg:RXRa DBDmut IVT, anti-RXR (DBD mutation: RXRa K156A/R161A, NR concentration 270 nM, RXRa partner concentration 90 nM)
Summary of the method: (§1)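 Custom Agilent 4×180K protein-binding microarrays carried double-stranded probes. Their 34-nt variable regions held direct-repeat seeds, single-nucleotide variants, half-site ablations and random human genomic background sequences. Arrays were incubated 1 h with ligand-free nuclear receptor dimers in PBS pH 7.4, 2% milk, 0.02% Triton X-100, 1 mM DTT, 0.2 mg/mL BSA and 0.4 mg/ml salmon testes DNA. Antibodies against each partner (one per run) detected binding, and scanned fluorescence was regression-normalized. Binding z-scores use random background probes as reference.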

[2] = tested on: PPARg:RXRa IVT, anti-PPARg (NR concentration 270 nM, RXRa partner concentration 90 nM)
Summary of the method: as §1

[3] = tested on: PPARg homodimer (NR concentration 180 nM)
Summary of the method: as §1

[4] = tested on: PXR:RXRa (NR concentration 270 nM, RXRa partner concentration 90 nM)
Summary of the method: as §1

[5] = tested on: PXR homodimer (NR concentration 270 nM)
Summary of the method: as §1

[6] = tested on: RARa:RXR (NR concentration 270 nM, RXRa partner concentration 90 nM)
Summary of the method: as §1

[7] = tested on: RARa homodimer (NR concentration 270 nM)
Summary of the method: as §1

[8] = tested on: RARb:RXRa (NR concentration 270 nM, RXRa partner concentration 90 nM)
Summary of the method: as §1

[9] = tested on: RARb homodimer (NR concentration 270 nM)
Summary of the method: as §1

[10] = tested on: RARg:RXRa (NR concentration 270 nM, RXRa partner concentration 90 nM)
Summary of the method: as §1

[11] = tested on: RARg homodimer (NR concentration 270 nM)
Summary of the method: as §1

[12] = tested on: RXRa DBDmut IVT, anti-RXR (DBD mutation: RXRa K156A/R161A, NR concentration 90 nM)
Summary of the method: as §1

[13] = tested on: RXRa homodimer (NR concentration 180 nM)
Summary of the method: as §1

[14] = tested on: THRa:RXRa (NR concentration 90 nM, RXRa partner concentration 90 nM)
Summary of the method: as §1

[15] = tested on: THRa homodimer (NR concentration 90 nM)
Summary of the method: as §1

[16] = tested on: VDR homodimer (NR concentration 270 nM)
Summary of the method: as §1

Sequence | PBM binding z-score [1] | PBM binding z-score [2] | PBM binding z-score [3] | PBM binding z-score [4] | PBM binding z-score [5] | PBM binding z-score [6] | PBM binding z-score [7] | PBM binding z-score [8] | PBM binding z-score [9] | PBM binding z-score [10] | PBM binding z-score [11] | PBM binding z-score [12] | PBM binding z-score [13] | PBM binding z-score [14] | PBM binding z-score [15] | PBM binding z-score [16]
CCGAGTAGGTTACGAGGGGGTATTCAGTGCGAAT | 4.05 | 4.17 | 1.24 | 2.91 | 0.693 | 1.99 | 0.377 | 1.51 | 1.15 | 1.98 | 1.63 | 0.847 | 1.17 | 2.6 | 0.46 | 1.11
CCGAGTAGGTTACGAGGGGGCGTTCAGTGCGAAT | 5 | 4.63 | 1.55 | 4.3 | 3.24 | 2.59 | 0.353 | 1.72 | 1.42 | 2.52 | 1.89 | 1.17 | 1.42 | 3.16 | 0.485 | 2.88
CTATGCAGGTTAAGGGGGTCATTCAGTTTGAAAG | 4.72 | 5.58 | 2.68 | 5.97 | 12.4 | 5.93 | 1.66 | 3.52 | 3.8 | 5.13 | 4.11 | 2.38 | 6.2 | 3.91 | 2.28 | 5.99
CTAGGTAGGTTAAGGGGGTCATTCAGTTTGAAAG | 5.01 | 5.61 | 2.95 | 5.85 | 11.1 | 5.43 | 1.74 | 3.26 | 3.87 | 4.95 | 3.79 | 1.97 | 5.77 | 3.78 | 2.19 | 5.84
CCGAGTAGGTTACGATGGGGCATTCAGTGCGAAT | 4.25 | 3.03 | -0.0463 | 0.69 | 0.101 | 0.251 | -0.659 | 1.03 | 0.657 | 0.828 | 0.851 | 0.0778 | 0.63 | 1.08 | -0.789 | 0.231
CTATATAGGTTAAGGGGGTCATTCAGTTTGAAAG | 7.39 | 7.38 | 4.56 | 6.35 | 12.1 | 6.42 | 1.99 | 3.91 | 3.8 | 5.72 | 4.34 | 2.61 | 6.69 | 4.18 | 1.99 | 6.17
CTGTGTAGGTTAAGGGGGTCATTCAGTTTGAAAG | 5.16 | 6.16 | 3.62 | 5.84 | 10.9 | 5.48 | 2.01 | 3.67 | 4.19 | 5.13 | 4.04 | 2.68 | 5.91 | 3.89 | 2.98 | 5.36
CTATGTAGGTTAAGGGGGTCATTCGGTTTGAAAG | 6.81 | 7.73 | 4.23 | 5.97 | 12.4 | 6.04 | 1.33 | 3.54 | 3.85 | 5.36 | 3.97 | 2.56 | 5.74 | 3.79 | 1.93 | 6.78
CCGAGTAGGTTACGAGGGGGCATTCAGTGCGAAT | 4.8 | 4.49 | 2.04 | 5.02 | 6.02 | 3.43 | 0.391 | 2.2 | 2.12 | 3.18 | 2.54 | 1.15 | 2.18 | 3.83 | 0.272 | 3.79
TCGAGTAGGTTACCGGGGCATTCAGGGATGAAGA | 3.7 | 4.46 | 0.533 | 0.554 | -0.524 | 0.534 | -0.856 | 1.22 | 1.09 | 1.01 | 0.946 | -0.0634 | 0.997 | 2.25 | 0.104 | -0.232
CTATGTAGGTTAAGGGGGTCATTTAGTTTGAAAG | 7.59 | 7.5 | 3.59 | 5.59 | 10.3 | 5.8 | 1.96 | 3.51 | 3.86 | 5.19 | 3.66 | 2.54 | 5.85 | 3.83 | 2.03 | 5.81
CTATGTTGGTTAAGGGGGTCATTCAGTTTGAAAG | 3.11 | 5.29 | 4.17 | 5.75 | 10.8 | 5.62 | 4.36 | 3.51 | 3.86 | 4.63 | 3.46 | 2.63 | 5.18 | 3.75 | 3.17 | 6.63
CCGAGTAGCTTACGAGGGGGCATTCAGTGCGAAT | 0.648 | 0.528 | 0.745 | 2.64 | 5.04 | 1.67 | -0.103 | 0.8 | 1 | 1.05 | 0.544 | 1.5 | 0.627 | 1.8 | -0.07 | 2.86
CTATGTAGGTTAAGGGGGTCACTCAGTTTGAAAG | 7.55 | 7.88 | 6 | 5.64 | 10.5 | 5.73 | 3.18 | 3.61 | 3.95 | 5.13 | 3.79 | 1.85 | 5.58 | 3.79 | 2.06 | 5.29
CCGAGTAGGTTTCGAGGGGGCATTCAGTGCGAAT | 2.27 | 2.41 | 1.58 | 3.09 | 5.29 | 1.88 | 0.558 | 1.28 | 1.58 | 1.89 | 1.17 | 1.67 | 1.19 | 2.37 | 0.874 | 3.52
CCGAGTAGGATACGAGGGGGCATTCAGTGCGAAT | 0.37 | 0.975 | 0.513 | 2.31 | 3.26 | 1.78 | -0.298 | 0.887 | 1.17 | 1.37 | 0.779 | 0.527 | 0.919 | 1.97 | -0.158 | 2.57
CTATGTAGGTTGAGGGGGTCATTCAGTTTGAAAG | 3.98 | 5.16 | 3.25 | 5.67 | 10.2 | 5.29 | 2.23 | 3.4 | 3.8 | 5.4 | 4.34 | 2.5 | 5.59 | 4.05 | 3.08 | 6.14
